High-throughput results: PubChem, Broad Institute
This is a sample that favours compounds with a hit; in the whole collection about 2.4% have one here.
C diff HTS – blocks growth of Clostridium difficile | actives 0.25% (n = 86,000) | AID 1259249 | growth activity, negative = inhibition, % at 16 µg/mL (by protocol) | Clostridium difficile clinical isolate growth, OD600, 24 h; stronger effect = lower value;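 active = mean growth activity at or below -80% and every replicate also at or below -80%; inconclusive = mean at or below -80% but some replicate above -80%; inactive = mean growth activity above -80%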;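 note: 0% = DMSO wells and -100% = levofloxacin 16 µg/mL wells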
Pf Dd2 growth – blocks growth of Plasmodium falciparum Dd2 parasites. P. falciparum Dd2 growth, SYBR Green, 72 h; stronger effect = lower value. activity change, % at 10 µM. actives 2.3% (n = 94,000); in the data active = activity change below about -80%; inconclusive = no clear call, values can overlap the other calls
An asterisk follows results filed as active; ? = inconclusive; . = no result shown; ! = not confirmed by another sample.

SMILES	C diff HTS	Pf Dd2 growth
COc1ccccc1NC(=O)Nc1ccc2c(c1)C(=O)N(C)C[C@@H](OC)[C@@H](C)CN[C@@H](C)CO2	-1	18
C[C@H]1CN([C@@H](C)CO)S(=O)(=O)c2ccc(C#Cc3cccnc3)cc2O[C@@H]1CN(C)C	-4	-29
C[C@@H]1CCCCO[C@@H](CN(C)C(=O)C2CCCCC2)[C@@H](C)CN([C@@H](C)CO)C(=O)c2cc(NC(=O)Nc3cccc4ccccc34)ccc2O1	8	-89*
C[C@H]1CN([C@@H](C)CO)C(=O)c2cc(NC(=O)Cc3cn(C)c4ccccc34)ccc2O[C@H]1CN(C)S(=O)(=O)c1cccs1	.	-90*
COc1ccc2c3c(n(C)c2c1)[C@H](CO)NCC31CCN(Cc2ccc(Cl)cc2)CC1	10	-91*
CCCNC(=O)N1CC2(CN(C(=O)C3CCC3)C2)c2c([nH]c3cc(OC)ccc23)[C@H]1CO	2	-85*
COc1ccc(NC(=O)N(C)C[C@@H]2OCCCC[C@@H](C)Oc3ccc(NC(=O)CCCCCC(=O)Nc4ccccc4N)cc3C(=O)N([C@H](C)CO)C[C@@H]2C)cc1	-3	9
O=C(CCN1CCCCC1)N[C@@H]1CC[C@H](CCNS(=O)(=O)c2ccc(Cl)cc2)O[C@H]1CO	-1	-15
C[C@@H]1CCCCO[C@@H](CN(C)S(=O)(=O)c2ccc(F)cc2)[C@H](C)CN([C@H](C)CO)C(=O)c2cc(NC(=O)Cc3ccccc3)ccc2O1	2	-77
O=C(N[C@H]1C=C[C@H](CC(=O)N2CCc3ccccc3C2)O[C@H]1CO)C1CC1	.	7
C[C@@H]1CN([C@@H](C)CO)C(=O)c2cc(NC(=O)CCCN(C)C)ccc2O[C@@H](C)CCCCO[C@@H]1CN(C)S(=O)(=O)c1cn(C)cn1	-9	70
CC(C)NC(=O)N(C)C[C@H]1Oc2ncc(C#Cc3ccccc3F)cc2C(=O)N([C@@H](C)CO)C[C@@H]1C	-10	-82*
CC(C)NC(=O)Nc1ccc2c(c1)C(=O)N(C)[C@@H]1CC[C@H](CC(=O)NCC3CCCCC3)O[C@H]1CO2	-1	5
CC(=O)N(C)C[C@H]1Oc2cc(-c3cncnc3)ccc2S(=O)(=O)N([C@H](C)CO)C[C@@H]1C	0	31
CO[C@H]1CN(C)C(=O)c2cc(NS(C)(=O)=O)ccc2OC[C@H](C)N(C(=O)CN(C)C)C[C@@H]1C	9	37
COc1ccccc1C#Cc1ccc2c(c1)[C@H]1[C@H](CCN1C(=O)c1ccc(F)cc1)[C@@H](CO)N2	-101*	-65
COc1ccc(S(=O)(=O)N(C)C[C@H]2OCCCC[C@H](C)Oc3ccc(NC(=O)c4ccccc4)cc3C(=O)N([C@@H](C)CO)C[C@H]2C)cc1	21	-85*
C[C@H](CO)N1C[C@H](C)[C@@H](CN(C)S(=O)(=O)c2ccccc2)Oc2c(NC(=O)c3nc4ccccc4s3)cccc2C1=O	5	-28
Cc1ccc(S(=O)(=O)Nc2ccc3c(c2)CC(=O)N([C@@H](C)CO)C[C@H](C)[C@@H](CN(C)S(C)(=O)=O)O3)cc1	1	18
C[C@@H]1CN([C@@H](C)CO)C(=O)Cc2cc(NC(=O)Cc3ccccc3)ccc2O[C@H]1CN(C)C(=O)Nc1ccc(F)cc1	14	-24
C[C@@H]1CN([C@H](C)CO)C(=O)c2cc(NC(=O)Nc3ccc(F)cc3)ccc2O[C@@H](C)CCCCO[C@@H]1CN(C)Cc1ccc(C(F)(F)F)cc1	.	-82*
C[C@@H]1CCCCO[C@@H](CN(C)S(=O)(=O)c2ccc(Cl)cc2)[C@H](C)CN([C@H](C)CO)C(=O)c2cc(NC(=O)C3CCCCC3)ccc2O1	-6	-86*
C[C@@H]1CN([C@H](C)CO)C(=O)c2cc(NC(=O)Nc3ccc(F)cc3)ccc2O[C@@H](C)CCCCO[C@H]1CN(C)Cc1ccc(C(F)(F)F)cc1	.	-82*
COc1ccccc1C#Cc1ccc([C@@H]2[C@@H](C#N)N(C(=O)C3CCCC3)[C@H]2CO)cc1	-10	-88*
CCC(=O)Nc1ccc2c(c1)OC[C@@H](C)N(C(=O)CN(C)C)C[C@@H](C)[C@H](OC)CN(C)C2=O	.	27
SMILES	C diff HTS	Pf Dd2 growth
C[C@H](CO)N1C[C@H](C)[C@@H](CN(C)Cc2ccc(Cl)c(Cl)c2)Oc2ccc(NC(=O)C3CCCCC3)cc2CC1=O	-2	-38
CO[C@H]1CN(C)C(=O)c2ccc(NC(=O)c3ccc(-c4ccccc4)cc3)cc2OC[C@@H](C)NC[C@@H]1C	.	-92*
C[C@@H]1CCCCO[C@@H](CN(C)C(=O)Nc2cccc3ccccc23)[C@H](C)CN([C@@H](C)CO)C(=O)c2cc(NC(=O)Nc3ccccc3)ccc2O1	2	-31
C[C@@H]1CCCCO[C@H](CN(C)Cc2ccc(C(=O)Nc3ccccc3N)cc2)[C@@H](C)CN([C@H](C)CO)C(=O)c2cc(NS(C)(=O)=O)ccc2O1	1	-69
C[C@@H]1CN([C@@H](C)CO)C(=O)c2cccc(NC(=O)c3nc4ccccc4s3)c2O[C@H]1CN(C)C(=O)NC1CCCCC1	.	-89*
C/C=C/c1ccc(C2[C@@H]3CN(S(=O)(=O)c4ccc(C)cc4)C[C@H]2N3)cc1 (stereo partly drawn)	-15	-67
C[C@@H]1CCCCO[C@@H](CN(C)S(=O)(=O)c2ccc(Cl)cc2)[C@@H](C)CN([C@@H](C)CO)C(=O)c2cc(NC(=O)Nc3ccc4c(c3)OCO4)ccc2O1	11	-88*
CN1c2ccc(C#Cc3cccnc3)cc2[C@@H]2[C@@H](CCN2S(=O)(=O)c2ccccc2F)[C@@H]1CO	0	-88*
COc1ccc(S(=O)(=O)N(C)C[C@H]2OCCCC[C@H](C)Oc3ccc(NS(=O)(=O)c4ccc(Cl)cc4)cc3C(=O)N([C@@H](C)CO)C[C@@H]2C)cc1	-4	-52
C[C@H](CO)N1C[C@H](C)[C@H](CN(C)S(=O)(=O)c2ccc([N+](=O)[O-])cc2)OCc2ccccc2-c2c(n(C)c3ccccc23)C1=O	3	-92*
COc1ccc(S(=O)(=O)N(C)C[C@@H]2Oc3cc(C#CC4CCCC4)ccc3S(=O)(=O)N([C@H](C)CO)C[C@H]2C)cc1	3	-49
CCCNC(=O)N1[C@H](C#N)[C@@H](c2ccc(C#Cc3cccc(F)c3)cc2)[C@@H]1CO	1	-54
COCC#Cc1cnc2c(c1)C(=O)N([C@H](C)CO)C[C@H](C)[C@H](CN(C)C(=O)c1ccc3c(c1)OCO3)O2	-5	19
CCNC(=O)C[C@@H]1CC[C@@H]2[C@@H](COc3ccc(NS(=O)(=O)c4ccccc4C)cc3C(=O)N2C)O1	6	11
CC=Cc1ccc2n(c1=O)C[C@@H]1[C@@H](CO)[C@H](C(=O)Nc3ccc(-c4ccccc4)cc3)[C@H]2N1CC (mixture of isomers)	-16	-21
C[C@@H]1CN([C@H](C)CO)C(=O)c2cc(NS(=O)(=O)c3cccs3)ccc2O[C@@H](C)CCCCO[C@H]1CN(C)C(=O)Nc1ccc(F)cc1	10	-68
COc1cccc(S(=O)(=O)Nc2ccc3c(c2)[C@@H]2C[C@H](CC(=O)NCc4ccc(Cl)cc4)O[C@@H](CO)[C@@H]2O3)c1	.	-82*
CCCc1cn([C@H]2C[C@@H]3O[C@H](CO)CC[C@@H]3O[C@@H]2CCc2ccc(-c3cccc(OC)c3)cc2)nn1	18	-69
